Laboratory results: PubChem BioAssay AID743287 (Broad Institute, 2014)
Values joined by “and” are separate entries in the source; they are usually repeats but may differ in a detail not shown here. Identical values can stand only once. The whole screen tested about 370,000 compounds, of which about 2,300 (0.62%) were called active. The list comes from a sample in which actives are over-represented; it also holds similar structures and randomly drawn compounds. Unmarked numbers belong to inactive results.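 How the source made its calls: active means lowest replicate activation of at least 40%, so every replicate reaches that level; inactive means the rest.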

Assay: primary screen for activators of insulin secretion dependent on glucose, INS-1E cells, GLuc reporter luminescence (AID 743287);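 further: 0% = median of neutral control wells and 100% = median of IBMX positive control wells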
Conditions: INS-1E GLuc reporter insulin secretion, 2-3 h, at 16.6 µM, stronger effect = higher value

In order of falling activation:
1. CCOc1ncccc1C(=O)NCCc1ccc(OC)cc1  35.2%
2. C[C@H]1CN([C@@H](C)CO)C(=O)c2cc(NC(=O)C3CCCCC3)ccc2O[C@H]1CN(C)S(=O)(=O)c1cn(C)cn1  17.4%
3. COc1ccc2c3c(n(C)c2c1)[C@H](CO)N(C(=O)c1ccncc1)CC31CCN(CC2CC2)CC1  14.2%
4. CN(C)C(=O)N1CCN(C(=O)[C@@H](Cc2ccccc2)NC(=O)[C@H]2O[C@@H](n3ccc(N)nc3=O)[C@H](O)[C@@H]2O)CC1  13.5%
5. O=C(N[C@H](Cc1ccccc1)C(=O)N1CCCN(Cc2cccs2)CC1)[C@H]1O[C@@H](n2ccc(=O)[nH]c2=O)[C@H](O)[C@@H]1O  13%
6. COCCCNC(=O)CCc1nc2cccnc2n1Cc1ccc(OC)cc1  10.4%
7. NC(=O)c1oc2ccccc2c1NC(=O)Cc1ccccc1  9.27%
8. O=C(C1CCOCC1)N1CC(=O)N2[C@H](CO)[C@H](c3ccc(C#CC4CCCCC4)cc3)[C@H]2C1  6.98%
9. O=C(NCC[C@@H]1CC[C@@H](NS(=O)(=O)c2ccc(Cl)cc2)[C@@H](CO)O1)c1ccccc1F  6.92%
10. COCCCNC(=O)CNC(=O)c1nn(-c2ccc(OC)cc2)c(=O)c2ccccc12  5.37%
11. CN1C(=O)c2cc(NS(C)(=O)=O)ccc2OC[C@H]2O[C@H](CC(=O)NCc3ccccc3)CC[C@H]21  4.81%
12. C[C@@H]1CN([C@@H](C)CO)C(=O)CCCn2cc(nn2)CO[C@@H]1CN(C)S(=O)(=O)c1ccccc1C#N  4.61%
13. Cc1nc2ccccn2c(=O)c1NC(=O)c1cccs1  3.74%
14. N#Cc1ccc(-c2ccc([C@@H]3[C@H]4CNC[C@@H]3N4Cc3ccc4c(c3)OCO4)cc2)cc1  3.4%
15. C[C@H](CO)N1C[C@H](C)[C@@H](CN(C)C(=O)C2CC2)Oc2ncc(C#CC(C)(C)O)cc2C1=O  3.22%
16. O=c1c2ccccc2ncn1CCc1ccncc1  2.05%
17. COc1cccc(CNC(=O)[C@@H]2[C@@H](CO)[C@@H]3Cn4c(ccc(-c5cccnc5)c4=O)[C@@H]3N2C)c1  -0.31%
18. CCCC(=O)Nc1ccc2c(c1)C(=O)N(C)[C@@H]1CC[C@H](CC(=O)NCCOC)O[C@H]1CO2  -1.04%
19. C[C@@H]1CN([C@H](C)CO)C(=O)c2cc(NS(=O)(=O)c3cccs3)ccc2O[C@@H](C)CCCCO[C@@H]1CN(C)C(=O)c1ccncc1  -1.55%
20. O=C(Nc1cc(F)ccc1F)N1CCCCN2[C@H](CO)[C@@H](c3ccc(-c4cccnc4)cc3)[C@@H]2C1  -2.5%
21. COc1cccc(-n2nc(C(=O)N3CCN(Cc4ccccc4)CC3)c3ccccc3c2=O)c1  -2.64%
22. O=S(=O)(NCC[C@H]1CC[C@@H](NS(=O)(=O)c2cccc(Cl)c2)[C@@H](CO)O1)c1cccc(F)c1  -5.04%
23. CN(C)C(=O)c1ccc(-c2ccc(C3[C@@H]4CN(C(=O)Nc5ccccc5)C[C@H]3N4)cc2)cc1 (stereo partly drawn)  -5.33%
24. C[C@@H]1CN([C@H](C)CO)S(=O)(=O)c2ccc(C3=CCCC3)cc2O[C@H]1CN(C)C(=O)CC1CC1  -5.57%
25. O=C(C[C@@H]1CC[C@@H](NC(=O)C2CC2)[C@@H](CO)O1)NCc1ccccc1Cl  -6.27%
26. CO[C@H]1CN(C)C(=O)c2ccc(NC(=O)C3CCCC3)cc2OC[C@@H](C)NC[C@@H]1C  -7.48%
27. O=C1c2oc3ccccc3c(=O)c2C(c2cccc(O)c2)N1c1ccccn1 (stereo not drawn)  -8.86%
28. COCC(=O)N1CCC2(CC1)CN(C(=O)Nc1ccccc1F)[C@@H](CO)c1c2c2ccc(OC)cc2n1C  -10.5%
29. Cc1ccc(S(=O)(=O)Nc2ccc3c(c2)C(=O)N([C@@H](C)CO)C[C@@H](C)[C@@H](CN(C)S(=O)(=O)c2ccc(C)cc2)O3)cc1  -10.5%
30. C[C@@H]1CN([C@H](C)CO)C(=O)c2cccc(NC(=O)Nc3ccc4c(c3)OCO4)c2O[C@H]1CN(C)C(=O)Nc1ccc(F)cc1  -11.4%
31. C[C@H]1CN([C@@H](C)CO)C(=O)Cc2cc(NC(=O)Cn3cnnn3)ccc2O[C@@H]1CN(C)Cc1ccc(-c2ccccc2)cc1  -17.4%
32. COc1ccc(NC(=O)Nc2cccc3c2O[C@H](CN(C)Cc2ccc(Cl)c(Cl)c2)[C@H](C)CN([C@@H](C)CO)C3=O)cc1  -19%
33. Cc1ccc(S(=O)(=O)N(C)C[C@@H]2Oc3ccc(NC(=O)Nc4ccc(F)cc4)cc3C(=O)N([C@H](C)CO)C[C@@H]2C)cc1  -24.3%

For `CCOC(=O)Cn1c(=O)n(Cc2ccc(OC)cc2)c(=O)c2cccnc21`, the activation was 46.4% (active).
With `CO[C@@H]1CN(C)C(=O)c2ccc(NS(=O)(=O)c3ccc(Cl)cc3)cc2OC[C@@H](C)N(C)C[C@H]1C` the activation was -6.5% and 12.1%.
For `O=C(C1CCCCC1)N1C[C@@H]2N[C@H](C1)C2c1ccc(-c2cccc(F)c2)cc1` (stereo partly drawn), the activation was 22.3% and -4.66%.
In the case of `Cc1cccc(-c2ccc(C3[C@@H]4CN(C(=O)Nc5ccc(C(F)(F)F)cc5)C[C@H]3N4)cc2)c1` (stereo partly drawn), the activation is reported as 763% (active).
For `Cc1ccc2nc(CN(C)C(=O)[C@@H](Cc3ccccc3)NC(=O)[C@H]3O[C@@H](n4ccc(=O)[nH]c4=O)[C@H](O)[C@@H]3O)[nH]c2c1`, the activation was 42.3% (active).
For `CCOC(=O)c1oc2ccccc2c1NC(=O)c1cccs1`, the activation was 77.1% (active).
For `O=C(O)c1ccc(-n2nc(-c3ccccc3)c3ccccc3c2=O)cc1`, the activation was 65.3% (active).
In the case of `O=c1c2ccccc2c(-c2ccccc2)nn1-c1ccccn1`, the activation is reported as 53.1% (active).
In the case of `COc1ccccc1CN1[C@@H]2CNC[C@H]1C2c1ccc(-c2cccc(C#N)c2)cc1` (stereo partly drawn), the activation is reported as 0.586% and -8.29%.
In the case of `N#Cc1ccc(-c2ccc([C@@H]3[C@H]4CNC[C@@H]3N4Cc3cc(F)ccc3F)cc2)cc1`, the activation is reported as 137% (active).
